Screens: PubChem BioAssay, National Center for Advancing Translational Sciences (NCATS)
TDP1 inh: qHTS Assay for Inhibitors of Tyrosyl-DNA Phosphodiesterase (TDP1) | Tyrosyl-DNA phosphodiesterase 1 (Homo sapiens), Q9NUW8 | recombinant TDP1, AlphaScreen DNA substrate cleavage | Potency, µM (highest dose often 130 µM), for the others: top-dose activity change, negative = inhibition, actives largely listed as inhibitors | actives 0.28% (n = 350,000) | AID 485290, 2010; further: potency means the concentration at half of the fitted maximal effect; on the % scale 0 is the no-effect control and ±100 the full control effect; nearly all actives have a fitted effect of over 40% in size
Target sequence (Q9NUW8 whole entry, looked up): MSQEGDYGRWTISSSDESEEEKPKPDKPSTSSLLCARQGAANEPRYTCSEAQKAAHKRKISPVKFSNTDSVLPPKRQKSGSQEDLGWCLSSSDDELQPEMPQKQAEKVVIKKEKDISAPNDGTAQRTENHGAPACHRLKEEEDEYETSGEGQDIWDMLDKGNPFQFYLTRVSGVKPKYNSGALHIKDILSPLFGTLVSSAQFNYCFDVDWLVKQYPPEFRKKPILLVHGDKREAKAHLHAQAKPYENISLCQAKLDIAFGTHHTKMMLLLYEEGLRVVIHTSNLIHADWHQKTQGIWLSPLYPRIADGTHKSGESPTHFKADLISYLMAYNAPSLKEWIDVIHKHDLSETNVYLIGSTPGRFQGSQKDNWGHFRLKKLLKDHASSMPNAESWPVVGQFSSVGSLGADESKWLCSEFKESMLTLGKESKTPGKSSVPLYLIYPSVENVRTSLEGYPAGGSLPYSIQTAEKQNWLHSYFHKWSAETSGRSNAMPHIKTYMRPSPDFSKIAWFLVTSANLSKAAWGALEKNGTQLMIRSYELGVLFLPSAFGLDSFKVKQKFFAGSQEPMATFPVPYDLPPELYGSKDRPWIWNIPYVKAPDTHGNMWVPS
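Steps: enzyme plus compound, 15 min RT; add biotin/phosphotyrosine-FITC oligonucleotide (15 nM final), react 5 min; add donor/acceptor beads (10 ug/ml final), 10 min; read AlphaScreen. Tdp1 at 1 nM final.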
miR-21 act: qHTS Assay for Modulators of miRNAs and/orActivators of miR-21; 340,000 tested, under 10 active; AID 2288, 2010; HeLa miR-21 FLuc reporter, luciferase, 48 h; Potency, µM (titrated, usually from 38.3 µM), without a hit: at the highest dose activity change, positive = activation, most hits filed as activators;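 further: % of control where 0% means no effect; miR-21 action dims this reporter so a rising signal means less miR-21 action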
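Luminescence from a firefly luciferase reporter carrying a miR-21 binding site downstream, stably expressed under a CMV promoter in HeLa cells that make miR-21 endogenously, reports miRNA modulation after 48 h compound exposure up to approximately 40uM final.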
DT40 TDP1 CPT: qHTS for Inhibitors of human tyrosyl-DNA phosphodiesterase 1 (TDP1): qHTS in cells in presence of CPT. actives 12% (n = 420,000). Potency, µM (top dose mostly 46.2 µM), for the others: at the top dose activity change, negative = growth inhibition, hits mostly inhibitors. chicken DT40 Tdp1-/-;hTDP1 cells + 20 nM CPT, ATP luminescence, 48 h; further: potency means the concentration at half of the fitted maximal effect; on the % scale 0 is the no-effect control and ±100 the full control effect; nearly all actives have a fitted effect of over 55% in size
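Chicken DT40 Tdp1-/- cells stably complemented with human TDP1 were seeded at 400 cells/well in medium containing 20 nM camptothecin, exposed to pin-transferred compounds, and grown at 37 °C for at least 48 hr. Viability was read as ATP luminescence.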
DT40 TDP1 no CPT: qHTS for Inhibitors of human tyrosyl-DNA phosphodiesterase 1 (TDP1): qHTS in cells in absence of CPT | actives 15% (n = 420,000) | Potency, µM (highest dose often 46.2 µM), for inactives: top-dose activity change, negative = growth inhibition, most hits filed as inhibitors | AID 686978, 2013 | DT40 Tdp1-/- hTDP1 cells, no CPT, ATP luminescence, 48 h; further: potency means the concentration at half of the fitted maximal effect; on the % scale 0 is the no-effect control and ±100 the full control effect; nearly all actives have a fitted effect of over 55% in size
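Luminescent ATP content (CellTiter-Glo) served as the growth readout. Knockout chicken DT40 cells expressing human TDP1 were exposed to compounds without camptothecin for a minimum 48 hr at 37 °C.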
uPA surface inh: qHTS for Inhibitors of Cell Surface uPA Generation | Potency, µM (doses to about 38.3 µM), for inactives: at the highest dose activity change, negative = inhibition, most hits filed as inhibitors | cell surface uPA generation assay, qHTS | actives 0.31% (n = 330,000); active means well fitted inhibition curve with a large enough effect; inconclusive means small, poorly fitted or top-dose-only effect; inactive means no such curve, though single readings can be large or run the other way; tested in mouse RAW 264.7 cells; further: potency means the concentration at half of the fitted maximal effect; on the % scale 0 is the no-effect control and ±100 the full control effect; nearly all actives have a fitted effect of over 55% in size
* hit, by the source's call; ? = inconclusive; nt = no result given; [ ] = remark or other dose. A selection: hits, their analogues and other compounds. The true share with any hit is near 16%. Unless noted, the call rests on the fitted dose curve; in most records, active means well fitted curve in the direction sought with a large enough effect; inconclusive means small, poorly fitted or top-dose-only effect, or another doubt; inactive means no such curve, though single readings can be large; an effect the other way counts as inactive or inconclusive.

SMILES	TDP1 inh	miR-21 act	DT40 TDP1 CPT	DT40 TDP1 no CPT	uPA surface inh
C=C(C)c1cccc(C(C)(C)NC(=O)N2CCN(c3ccc(OC)cc3)CC2)c1	0%	2%	?	?	0%
CCOc1ccc(CN2CCN(c3ncnc4scc(-c5ccccc5)c34)CC2)cc1	nt	-2%	?	8.2µM*	8%
Cc1[nH]n(-c2ccccc2)c(=O)c1Sc1ccc(Cl)cc1	3%	0%	?	?	1%
Nc1ccc2c(c1)C(=NO)c1cc([N+](=O)[O-])ccc1-2	nt	nt	0.58µM*	2.1µM*	-8%
O=C(CSc1nc2ncc(Cl)cc2[nH]1)N1CCC(Cc2ccccc2)CC1	-3%	nt	-30%	-8%	-2%
COC(=O)c1ccc(NC(=O)CSc2ccc(-c3sc(-c4ccccc4)nc3C)nn2)cc1	0%	-14%	?	12µM*	nt
O=C(Nc1nc(-c2ccc3c(c2)OCO3)cs1)C1CC1	4%	-46%	2.3µM*	2.3µM*	?
CCOC(=O)C1CCCN(S(=O)(=O)c2cc3c4c(c2)CCC(=O)N4CCC3)C1 (stereo not drawn)	0%	nt	23µM*	21µM*	-5%
CC(NC(=O)C1CCCN1C(=O)CN)C(=O)O (stereo not drawn)	0%	nt	nt	nt	nt
CCC(=O)Nc1ccc2c(c1)OC[C@@H](C)N(Cc1ccccc1F)C[C@@H](C)[C@@H](OC)CN(C)C2=O	nt	nt	-29%	-15%	nt
Cc1ccc(N=C2C(=O)Nc3c(C)cccc32)cc1	7%	0%	-5%	-22%	12%
Cc1ccc(C)c(Nc2c([N+](=O)[O-])c(=O)oc3ccccc23)c1	5%	18%	23µM*	10µM*	-8%
CNC(=O)c1nnsc1S(=O)(=O)c1ccc(Cl)cc1	5%	?	0.73µM*	1.5µM*	-12%
C=CCNC(=O)c1onc(CSc2ccc(Cl)cc2)c1C(=O)NCC=C	2%	6%	?	16µM*	5%
O=S(=O)(c1ccc(F)cc1)N1CCN(CC(O)COc2ccccc2F)CC1 (stereo not drawn)	nt	1%	-1%	-22%	2%
CCOC(=O)CC(NC(=O)CCc1c(C)nc2nc(C)nn2c1C)c1ccc(OC(C)C)cc1 (stereo not drawn)	-2%	-1%	-10%	-1%	10%
CCCN1CCN(C(=O)CCCn2c(C)c3cnn(-c4ccccc4)c(=O)c3c2C)CC1	1%	-11%	-21%	1%	-2%
Cc1cc(C)cc(N(C(C)C(=O)N2CCOCC2)S(C)(=O)=O)c1 (stereo not drawn)	-3%	1%	0%	-20%	-2%
O=C(OCC(=O)N(Cc1ccccc1)Cc1ccccc1)c1ccccc1NCCO	0%	nt	?	?	-4%
CCN(CC)S(=O)(=O)c1cccc(C(=O)NC(C(=O)Nc2nnc(C3CC3)s2)C(C)C)c1 (stereo not drawn)	-1%	0%	-5%	?	-7%
CCc1nc2ccc(C(=O)N(C)CCN(C)C)cn2c1N(C)CCC(C)C	nt	nt	5%	?	nt
Cc1c(C(=O)OC2CCC(C)CC2)[nH]c2c1C(=O)CC(c1ccc(F)cc1)C2 (stereo not drawn)	0%[12.3 µM]	16%	?	18µM*	nt
CC(=NNC(=S)Nc1ccc(C)cc1)c1ccccn1	nt	nt	0.018µM*	0.018µM*	-12%
COC(=O)/C=c1\sc2ncnn2c1=O	nt	-4%	5.8µM*	13µM*	-9%
O=S(=O)(NCc1nc2cccnc2n1Cc1ccc(F)cc1)c1ccc(Cl)s1	5%	0%	?	?	nt
SMILES	TDP1 inh	miR-21 act	DT40 TDP1 CPT	DT40 TDP1 no CPT	uPA surface inh
CCOc1ccccc1N1CC(C(=O)Nc2cc(Cl)ccc2-n2cncn2)CC1=O (stereo not drawn)	-5%[0.505 µM]	nt	-16%	-20%	-7%
Cc1ccc2nc(-c3ccc(F)cc3)nc(SCC(=O)NCC3CCCO3)c2c1 (stereo not drawn)	1%	-3%	-19%	-15%	6%
COc1ccc(CNc2ncncc2-c2ccccc2Cl)c(OC)c1	nt	nt	-2%	-17%	nt
Cc1ccc(C)c(NC(=S)/C(=C(\[O-])c2ccc(Cl)s2)[n+]2ccccc2)c1	6%	-11%	-18%	-14%	22%
CCOC(=O)c1c(C)[nH]c(CCC(=O)NCCCN2CCN(c3ccc(F)cc3)CC2)c1C	8%	11%	21µM*	10µM*	nt
CCN(Cc1ccccc1)C(=O)c1cccc(S(=O)(=O)N2CCN(c3ccc(F)cc3)CC2)c1	1%	nt	18µM*	16µM*	?
O=C(/C=C/c1ccco1)OCC(=O)N1CCCCC1	7.1µM*	nt	-6%	-7%	0%
CCN(CC)S(=O)(=O)c1cccc(NC(=O)COc2ccc(F)cc2Br)c1	-1%	-6%	?	?	5%
CSCCC(c1nnnn1C1CCCCC1)N1CCN(C/C=C/c2ccccc2)CC1 (stereo not drawn)	nt	nt	?	21µM*	nt
Cc1ccc(S(=O)(=O)ON2C(=O)c3cccc4cccc(c34)C2=O)cc1	-3%	-7%	?	16µM*	7%
Cc1c(C(C)NC(=O)c2cc(COc3cccc4cnccc34)on2)cnn1C (stereo not drawn)	4%	?	23µM*	13µM*	?
O=C(Nc1cc(S(=O)(=O)N2CCOCC2)ccc1N1CCCC1)c1ccc2c(c1)S(=O)(=O)c1ccccc1C2=O	1%	-15%	13µM*	?	4%
Oc1c(Br)cc(/C=N/Nc2ccc(Cl)nn2)cc1Br	nt	-8%	9%	?	13%
CCN(CCCn1c(=S)[nH]c2ccc(N3CCOCC3)cc2c1=O)c1ccccc1	5%	14%	12µM*	21µM*	10%
CC(=O)C[C@H]1c2cc(C(F)(F)F)ccc2S(=O)(=O)N1c1ccc(N(C)C)cc1	nt	nt	7.9µM*	15µM*	-5%
Cc1cc2c(cc1C)C(c1cc(Br)ccc1F)CC(=O)N2 (stereo not drawn)	2%	9%	?	16µM*	-11%
Cc1nn(-c2cc(C)c3ccccc3n2)c2c1CCC2	6%	-8%	?	23µM*	0%
COc1cc(C2C(C(C)=O)=C(O)C(=O)N2c2ccc(C)cc2)ccc1O (stereo not drawn)	-8%	-1%	-5%	0%	4%
CCN(Cc1ccccc1)S(=O)(=O)c1ccc(N2CCCCS2(=O)=O)cc1	4%	10%	?	?	nt
COc1ccccc1-n1cc2ccc([N+](=O)[O-])cc2n1	nt	nt	-13%	-28%	-1%
